# A selection: hits, their analogues and other compounds. The true share with any hit is near 7.3%.
# FLuc modulator = inhibits or activates purified firefly luciferase, miR-21 counter-screen. Potency, µM (highest dose often 57.5 µM), without a hit: at the highest dose activity change, negative = inhibition, most hits filed as inhibitors. AID 588342. actives 6.9% (n = 360,000). P08659. purified FLuc, Km substrates, luminescence inhibition;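 further: plate controls were vehicle for no effect and reference inhibitor for full effect; nearly all actives have a fitted effect of over 55% in size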
# Target sequence (P08659 whole entry, looked up): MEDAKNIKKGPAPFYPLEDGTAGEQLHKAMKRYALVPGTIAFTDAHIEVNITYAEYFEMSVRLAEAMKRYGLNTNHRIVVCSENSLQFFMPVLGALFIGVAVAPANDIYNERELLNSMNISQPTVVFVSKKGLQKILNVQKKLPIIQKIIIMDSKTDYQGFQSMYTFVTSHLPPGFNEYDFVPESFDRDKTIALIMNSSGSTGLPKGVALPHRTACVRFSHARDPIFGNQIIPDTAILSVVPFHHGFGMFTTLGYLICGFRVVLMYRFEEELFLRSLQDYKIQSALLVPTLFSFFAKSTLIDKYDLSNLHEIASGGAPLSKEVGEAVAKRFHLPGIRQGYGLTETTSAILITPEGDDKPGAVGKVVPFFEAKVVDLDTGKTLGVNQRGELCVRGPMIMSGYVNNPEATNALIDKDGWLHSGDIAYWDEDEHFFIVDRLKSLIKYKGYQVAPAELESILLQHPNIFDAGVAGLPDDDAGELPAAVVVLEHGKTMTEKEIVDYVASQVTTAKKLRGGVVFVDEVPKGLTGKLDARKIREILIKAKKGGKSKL
#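 Purified P. pyralis luciferase (10nM final) with 10uM D-luciferin and 10uM ATP (Km levels) in 50mM Tris acetate pH 7.5, 10mM Mg acetate, 0.01% Tween-20, 0.05% BSA; qHTS 6-point titration, ~60 µM downward; luminescence read.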
# NPC1 promoter act = NPC1 promoter activation. actives 2.4% (n = 320,000). Huh7 NPC1 promoter luciferase reporter, 24 h. Potency, µM (highest dose often 9.22 µM), without a hit: top-dose activation, hits mostly activators; further: % of control where 0% means no effect; nearly all actives have a fitted effect of over 60% in size
#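 Luminescence read-out of NPC1 promoter-driven luciferase in stably transfected Huh7 cells; compounds delivered in DMSO and left 24 h at 37C, 5% CO2, qHTS titration format.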
# SMN2 splice enh = SMN2 splice variant enhancement | HEK293 SMN2-luciferase splicing reporter, luminescence, 30-36 h | Potency, µM (top dose mostly 46.1 µM), for inactives: at the highest dose activity change, positive = activation, usual class: activators | actives 2.8% (n = 210,000) | AID 1458; further: % of control where 0% means no effect; nearly all actives have a fitted effect of over 55% in size
#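 HEK293 cells carry an SMN2 […]–luciferase reporter in which exon 7 inclusion puts luciferase in frame. Cells were plated 10-12 h before compound addition, then incubated 30-36 h at 37C. ONE-Glo luminescence was read; sodium butyrate at 4.5 mM final served as control.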
# ELG1 genotoxic = induces genotoxicity in HEK293T cells with luciferase-tagged ELG1. Potency, µM (series often up to 46 µM), for inactives: at the top dose activity change, positive = activation, most hits filed as activators. HEK293T ELG1-luciferase reporter, luminescence, 16 h. actives 1.3% (n = 330,000). AID 504466; further: % of control where 0% means no effect; nearly all actives have a fitted effect of over 60% in size
#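 DMSO vehicle served as control against compound-treated ELG1-luciferase HEK293T cells; exposure lasted 16 hr at 37 °C and 5% CO2, followed by ONE-Glo luminescence detection after 30 min.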
# p53 reactivator = re-activators of mutant p53; actives 0.063% (n = 320,000); AID 504706; H1299 p53-A138V BP100-luciferase reporter, luminescence, 24 h; Potency, µM (doses to about 92.2 µM), inactives show at the top dose activity change, positive = activation, usual class: activators; further: % of control where 0% means no effect; nearly all actives have a fitted effect of over 45% in size
#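 H1299 (p53-null), stable ts p53-A138V + BP100-Luc; 1000 cells/well, Opti-MEM/10% FBS; cpd 4 pt, 1:5; 24 h, 37 deg C, 5% CO2; detection reagent 10 min RT; luminescence.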
# Rab9 prom act = activators of Rab9 promoter; Huh7 Rab9 promoter-luciferase reporter, luminescence, 24 h; Potency, µM (titrated, usually from 9.22 µM), inactives show at the top dose activation, negative = inhibition, most hits filed as activators; actives 2.8% (n = 320,000); AID 485297; further: % of control where 0% means no effect; nearly all actives have a fitted effect of over 60% in size
#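 Measured in stably transfected Huh7 cells bearing a Rab9 promoter–luciferase construct: 24 h compound treatment at 37 °C, followed by luminescence detection.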
# Numbers without * were called inactive; ? = inconclusive; . = not tested or not shown; ! = not active in a repeat; [ ] = remark or other dose. The call rests on the fitted dose curve; in most records, active means well fitted curve in the direction sought with a large enough effect; inconclusive means small, poorly fitted or top-dose-only effect, or another doubt; inactive means no such curve, though single readings can be large; an effect the other way counts as inactive or inconclusive. Potency means the concentration at half of the fitted maximal effect.
SMILES,FLuc modulator,NPC1 promoter act,SMN2 splice enh,ELG1 genotoxic,p53 reactivator,Rab9 prom act
COc1ccc(C(=O)Nn2c(SCC(=O)NC3CCCC3)nc3ccccc3c2=O)cc1,9.5µM*,3.2µM*,-41%,?,1%,0.89µM*
Cc1cc2c(cc1C)NC(CC(=O)Nc1ccccc1SC(F)(F)F)C(=O)N2 (stereo unspecified),4%,.,-3%,.,.,.
COc1ccccc1/C=C/c1nc(C#N)c(N(C)C)o1,7.6µM*,?,10µM*,21µM*,?,?
CCN(CC)CCCC(C)NC(=O)c1cccc(S(=O)(=O)N2CCc3ccccc32)c1 (stereo unspecified),-1%,-3%,11%,-5%,0%,3%
CCCCNc1nc2c(S(=O)(=O)c3ccc(Br)cc3)nnn2c2ccsc12,-8%,.,.,.,.,.
CCC(=O)Oc1ccc(-c2cnc3ccccc3n2)cc1,0.3µM*,?,?,?,?,?
CN(C)CCCCl,.,.,0%,.,.,.
CC1CN(C(=O)CCC(=O)NCc2ccc(F)cc2)c2cc(Cl)ccc2O1 (stereo unspecified),-9%,.,.,.,.,.
CN(C)c1ccc(CNC(=O)CN2C(=O)CCn3nc(-c4cn(C)c5ccccc45)cc32)cc1,-2%,.,.,.,.,.
COC(=O)COc1cccc(NC(=O)c2cc(OC)cc(OC)c2)c1,?,-3%,-22%,1%,-6%,-4%
O=c1n(-c2ccc(Br)cc2)cnn1-c1ncccc1[N+](=O)[O-],17µM*,?,13µM*,?,9%,2µM*
COc1ccc(-c2cc3c(=O)n(CC(=O)NCCCN4CCC(Cc5ccccc5)CC4)ncn3n2)cc1,4.8µM*,?,.,?,?,?
O=C(/C=C/c1cc(Br)ccc1F)Nc1cccnc1,?,12%,.,9%,17%,15%
Cc1ccc(-c2cc(C(=O)N3CCN(S(=O)(=O)c4ccc(Br)cc4)CC3)[nH]n2)cc1C,-3%,.,.,.,.,.
Cc1cnc(C(=O)Nc2nccs2)cn1,?,?,8%,24%,?,3.2µM*
COc1cccc(CNS(=O)(=O)c2ccc3c(c2)C(C(C)C)C(=O)N3)c1 (stereo unspecified),-7%,.,.,.,.,.
NC(=O)C1CCN(c2nc(-c3ccccc3F)cs2)CC1,?,0.79µM*,.,?,8%,0.32µM*
CCOc1ccc(N=Nc2c(N)[nH][nH]c2=O)cc1,11µM*,?,?,?,?,?
Cc1cc(N=Nc2ccc(Cl)cc2)cc(CN2CCOCC2)c1O,17µM*,-4%,.,-3%,-2%,0%
CC(C)C(=O)OCC(=O)Nc1ccc(N=Nc2ccccc2)cc1,?,2.5µM*,11µM*,21µM*,?,0.79µM*
C(/C=C/c1ccco1)=N/N1CCN(c2ccccc2)CC1,8.5µM*,1.6µM*,?,?,?,3.5µM*
O=C(O)c1c2c(nc3ccccc13)-c1ccccc1CC2,11µM*,-1%,.,8%,3%,-2%
O=C(NC(=S)Nc1cccc(CO)c1)c1ccc(-c2ccccc2)cc1,?,1µM*,?,3%,5%,1.6µM*
c1ccc(NCC2OCc3ccccc3CO2)cc1,24µM*,4µM*,16µM*,?,?,2.5µM*
O=C(CCl)Nc1cccc(Oc2ccccc2)c1,17µM*,-27%,-29%,-1%,-10%,-3%
SMILES,FLuc modulator,NPC1 promoter act,SMN2 splice enh,ELG1 genotoxic,p53 reactivator,Rab9 prom act
COc1cccc(CNCC2CCCO2)c1 (stereo unspecified),-1%,3%,.,2%,.,9%
COc1ccc(NC(=O)Nc2ccccc2F)c(C)c1,-9%,24%,.,7%,4%,?
Cc1ccc(C2NC(=O)c3ccccc3N2)s1 (stereo unspecified),?,-3%,10µM*,18µM*,?,11%
COc1ccc(NC(=O)CN(C)C(=O)c2ccc3ccccc3n2)cc1,.,.,.,1%,-3%,.
O=C(N/N=C\c1ccc2c(c1)OCO2)c1ccc(Cn2cc(Br)c([N+](=O)[O-])n2)o1,6µM*,3%,.,3%,7%,2%
Cc1c(-c2nc(-c3ccccc3)no2)nnn1-c1ccc(F)c(Cl)c1,-3%,.,.,.,.,.
O=C(CNC(=S)NC(=O)c1ccccc1)c1ccccc1,17µM*,15%,?,16%,25%,6%
CCN1CCN(c2cc3c(nn2)Oc2ccccc2N3C)CC1,17µM*,29%,16µM*,?,?,?
CC(=O)Nc1ccc(C(=O)COC(=O)C2CCCCC2)c(F)c1,0.67µM*,2%,.,6%,13%,2%
Cc1ccc(-c2cn3c(n2)sc2cc(C(=O)NCc4cccs4)ccc23)cc1,-14%,.,.,.,.,.
Cc1csc(NC(=O)c2cc(C)on2)n1,11µM*,2.2µM*,.,?,?,2.2µM*
Cc1ccccc1OCCN1C(=O)C(=O)c2cccc(C)c21,1%,0%,-9%,1%,10%,0%
CCCn1c(-c2ccc(F)cc2)nc2c(NC3CCN(Cc4ccccc4)CC3)nc(C)nc21,.,.,-40%,.,.,.
COc1cccc(C(=O)Nc2cccc(OCC(=O)O)c2)c1,24µM*,-4%,14%,2%,-2%,-3%
CCc1cccc(NCc2ccccc2-c2nnc(-c3ccccc3Cl)o2)c1,3.4µM*,.,-3%,.,.,.
Nc1nc2ccc(OC(F)(F)F)cc2s1,?,10µM*!,?,16%,.,10µM*!
C/C(=N/NC(=O)c1ccc(C)s1)c1cccnc1,19µM*,26%,.,?,28%,?
NC(C(=O)O)(c1ccc(P(=O)(O)O)cc1)C1CC1 (stereo unspecified),.,.,7%,.,.,.
Cc1ccc(C)n1-c1cc([N+](=O)[O-])ccc1-n1ccnc1,-2%,3%,.,12%,14%,-4%
Cc1ccccc1NC(=O)c1cccc(S(=O)(=O)N2CCCCC2)c1,0%,0%,.,-7%,0%,12%
O=C(Nc1ccccn1)c1ccc2c(c1)OCCO2,6.7µM*,1.1µM*,2.5µM*,8%,13%,0.63µM*
Cc1c(-c2ccc(Cl)cc2)c(=O)oc2c(CN3CCN(C)CC3)c(O)ccc12,4%,.,.,.,.,.
O=C(CN1C(=O)CC(c2ccccc2)=Nc2ccccc21)NCc1ccccc1,3%,-7%,-9%,-3%,-12%,1%
